Assay outcomes as filed in PubChem.
The list is not random: actives were taken first. Their share in the collection is about 1.2%.
RGS7-Gao reg: modulates binding of RGS7 to human Galphao; actives 0.35% (n = 220,000); Multiplexed bead flow cytometry; actives lie on both sides; binding response (% of control), % at 10 µM; in the data active means binding response below about 49% or above about 150%; inconclusive means no clear call, values can overlap the other calls; inactive means in between;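 further: fluorescent Galphao held in activated GDP-AlF4 state binding bead-coupled RGS7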
Target sequence (P09471 whole entry, looked up): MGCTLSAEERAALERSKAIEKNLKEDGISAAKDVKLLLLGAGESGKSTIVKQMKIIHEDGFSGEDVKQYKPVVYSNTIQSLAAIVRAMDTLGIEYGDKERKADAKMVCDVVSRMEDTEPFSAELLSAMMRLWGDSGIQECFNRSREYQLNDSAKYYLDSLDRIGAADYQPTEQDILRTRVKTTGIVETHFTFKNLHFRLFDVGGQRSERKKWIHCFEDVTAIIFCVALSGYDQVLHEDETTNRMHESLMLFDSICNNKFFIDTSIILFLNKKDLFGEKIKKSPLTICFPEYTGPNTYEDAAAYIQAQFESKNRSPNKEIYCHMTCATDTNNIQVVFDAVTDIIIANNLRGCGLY
GSH fluor: GSH bead compound fluorescence profile. AID 1776. GSH beads flow cytometry, compound fluorescence 488/530 nm; active compounds read high. actives 0.25% (n = 190,000). fluorescence (KMESF) at 10 µM; in the data active means fluorescence above about 89;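 further: glutathione beads carrying GST-tagged Bcl family fusion proteins plus one bare bead set; values are compound well signal with DMSO vehicle wells as background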
Avidin bead fluor: compound fluoresces at 488/530 nm on avidin beads. compound fluorescence 488/530 nm, flow cytometry; active compounds read high. fluorescence (KMESF) at 10 µM. actives 0.38% (n = 220,000). AID 1775; in the data active means fluorescence above about 47
RGS16-Gao: regulators of human RGS16-Galphao interaction | O15492+P09471 | bead-based flow cytometry RGS16-Galphao binding, fluorescence; actives lie on both sides | binding response (% of control), % at 10 µM | actives 0.38% (n = 220,000) | AID 1441; call rule not given here;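 further: Galphao activated by GDP with aluminum fluoride before binding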
RGS4-Gao reg: human RGS4-Galphao interaction regulation | P09471 | binding response (% of control), % at 10 µM | AID 1415 | actives 0.33% (n = 220,000) | Multiplexed bead flow cytometry, RGS4-Galphao binding; actives lie on both sides; in the data active means binding response below about 49% or above about 150%; inactive means in between;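 further: fluorescent Galphao activated with aluminum fluoride binding bead-coupled RGS4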
RGS8-Gao reg: modulates binding of RGS8 to human Galphao | actives 0.34% (n = 220,000) | response (percent of control binding), % at 10 µM | AID 1423 | P09471 | multiplexed bead flow cytometry; actives lie on both sides; in the data active means response below about 60% or above about 140%; inactive means in between;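 further: Galphao activated as the GDP aluminium fluoride complex binding bead-coupled RGS8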
An asterisk follows results filed as active; ? = inconclusive; nt = not tested or not shown; [ ] = dose if it differs, or a comment.

SMILES	RGS7-Gao reg	GSH fluor	Avidin bead fluor	RGS16-Gao	RGS4-Gao reg	RGS8-Gao reg
CCN(CC)S(=O)(=O)c1ccc(NCc2ccccc2)nc1	104	19	9	107	105	102
CCc1cccc(C)c1NC(=O)C1CCCO1 (stereo not drawn)	112	251*	5	65	114	105
O=C(CN1CCOCC1)N1CCN(S(=O)(=O)c2ccccc2)C1c1ccccc1 (stereo not drawn)	105	14	59*	99	101	99
CCCNC(=O)Nc1nccs1	105	24	57*	99	101	101
COc1ccc(-c2[nH]nc3c2C(c2ccc(OC(=O)N4CCOCC4)cc2)C(C#N)=C(N)O3)cc1 (stereo not drawn)	45*	16	13	38	44*	52*
COc1cc2c3nnc(-c4ccc(F)cc4)c-3cn(Cc3cccc(F)c3)c2cc1OC	91	90*	19	106	89	103
Cc1c(C(=O)OC2CCCCC2)[nH]c2c1C(=O)CC(C)(C)C2	102	13	48*	103	100	101
O=C(O[C@@H]1Cc2c(O)cc(O)cc2O[C@@H]1c1cc(O)c(O)c(O)c1)c1cc(O)c(O)c(O)c1	32*	67	2	56	48*	56*
CC(C)(C)c1ccc(OCC(=O)Nc2ccc3c4c(cccc24)C(=O)NC3=O)cc1	102	18	12	96	98	100
CCNC(=S)N(Cc1cccs1)Cc1cc2cc(OCC)ccc2[nH]c1=O	131	239*	41	143	126	100
Cc1[nH]c2ccccc2c1SCC(=O)O	97	15	7	101	100	101
COc1ccc(Cc2noc(COc3ccc(Cl)cc3)n2)cc1	100	92*	11	100	98	99
Cc1c(NS(=O)(=O)N2CCCC2)c(=O)n(-c2ccccc2)n1C	102	48	7	96	97	101
Cc1ccc(C(=O)NCCCn2ccnc2)cc1[N+](=O)[O-]	104	9	10	102	98	103
CCN(CC)c1ccc(/C=c2\sc3nnc(-c4ccccc4Cl)n3c2=O)cc1	125	104*	28	133	134	100
Cc1nc([N+](=O)[O-])cn1CC(O)c1ccc(F)cc1 (stereo not drawn)	?	nt	9	99	96	98
CCc1ccc[n+](-c2nc3ccccc3nc2C(=C=[N-])C#N)c1	?	nt	7	88	94	96
Cc1ccc(Nc2nc(N)c([N+](=O)[O-])c(NCc3ccccc3)n2)cc1	?	nt	8	104	105	103
CN1CCN(NC(=S)Nc2ccc(OC(F)F)cc2)CC1	?	12	12	103	102	102
Cc1ccc2nc(Cl)c3nnnn3c2c1	97	18	8	100	100	98
CCOc1cccc(C(=O)Nc2cccc(-c3nnc(-c4ccc(C)cc4)o3)c2)c1	143	24	46	341	151*[activator]	109
CCn1cc(C(=O)O)c(=O)c2cc(F)c(N3CCN(C(=S)NC(=O)c4ccccc4)CC3)cc21	?	nt	8	90	90	93
O=C(CSCc1ccc(Cl)cc1)c1ccco1	106	260*	7	108	108	104
CCOC(=O)c1cnn2c1[nH]c(=O)c1ccccc12	124	49	96*	110	110	101
CCOc1ccccc1NC(=O)N1CCC(c2nc3ccccc3[nH]2)CC1	102	259*	7	101	104	102
SMILES	RGS7-Gao reg	GSH fluor	Avidin bead fluor	RGS16-Gao	RGS4-Gao reg	RGS8-Gao reg
COc1ccc(S(=O)(=O)Nc2nncs2)cc1	109	20	49*	116	103	104
CCC(=O)N1CCc2cc(Br)cc(S(=O)(=O)CCC(=O)NCc3ccco3)c21	101	20	51*	100	98	100
Cn1c(N)c(C(=O)CSc2nc3ccccc3c(=O)n2Cc2ccccc2)c(=O)n(C)c1=O	?	nt	49*	139	145	101
O=C(CCCn1nnc2ccccc2c1=O)N[C@H](C(=O)O)c1ccccc1	?	nt	49*	97	117	98
COCCCNC(=O)C1CCN(C(=O)c2cc3sccc3n2Cc2ccc(F)cc2)CC1	96	48	7	98	99	100
COc1ccc(NC(=O)c2ccccn2)cc1OC	84	9	12	91	87	94
Cc1cc(NC(=O)CSc2nc3cc(C(=O)NCCCOC(C)C)ccc3c(=O)n2Cc2ccco2)no1	91	7	16	64	93	86
CCOC(=O)C1=C(C)OC(N)=C(C(=O)OCC)C1c1cccnc1 (stereo not drawn)	62	15	25	67	67	74
COc1cc(NC(=O)COC(C)=O)c(C)cc1[N+](=O)[O-]	103	15	16	103	101	102
OC1CCCN(Cc2ccc3ccc4cccc5ccc2c3c45)C1 (stereo not drawn)	135	24	142*	104	111	100
COc1ccc(NC(=S)NCCc2ccccc2)c(OC)c1	100	35	6	109	103	104
COc1ccc(C2NC(=S)N3C(c4ccc(OC)cc4)NC(=S)N23)cc1 (stereo not drawn)	110	266*	8	107	112	103
COc1ccc(CCCc2nnc(SCC(=O)Nc3nc(C)cs3)n2C)cc1	98	12	9	100	101	101
CN(C)c1ccc(/C=N/NC(=O)c2sccc2-n2cccc2)cc1	93	14	11	93	101	100
Cc1cc(NC(=O)c2ccc(S(=O)(=O)N(C)C)cc2)n(-c2ccccn2)n1	122	26	88*	104	108	104
Cc1cc(Oc2ccc([N+](=O)[O-])cc2)nc(N2CCOCC2)n1	?	nt	6	98	96	99
CCOC(=O)COc1nc(-c2ccccc2)cc(-c2ccco2)c1C#N	?	nt	26	101	105	101
Cc1sc2ncn(CC(=O)NCCCC(=O)N3CCN(c4ncccn4)CC3)c(=O)c2c1C	135	5	52*	136	117	102
CCc1cc2c(N3CCCCC3)ncnc2s1	108	247*	6	113	108	108
